# High-throughput results from PubChem BioAssay.
# FMDV antiviral = High Throughput Screening for Foot and Mouth Disease Virus Antivirals | Potency, µM (doses to about 57.9 µM), inactives show top-dose activity change, negative = inhibition, hits mostly inhibitors | 410,000 compounds, 1.2% hits | FMDV antiviral cell-based qHTS; calls by dose curve; tested in HEK293T cells; also: read-out not given here; potency is read from the fitted curve at half-maximal effect; nearly all actives have a fitted effect of over 45% in size
# AmpC detergent = qHTS Inhibitors of AmpC Beta-Lactamase (assay with detergent); P00811; AmpC hydrolysis of nitrocefin, absorbance 480 nm, 0.01% Triton; Potency, µM (top dose mostly 114 µM), for the others: top-dose activity change, negative = inhibition, actives largely listed as inhibitors; 370,000 compounds, 0.041% hits; AID 485294, 2010;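 also: potency is read from the fitted curve at half-maximal effect; 0% = no-compound wells and -100% = no-enzyme wells; nearly all actives have a fitted effect of over 25% in size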
# Target sequence (P00811 whole entry, looked up): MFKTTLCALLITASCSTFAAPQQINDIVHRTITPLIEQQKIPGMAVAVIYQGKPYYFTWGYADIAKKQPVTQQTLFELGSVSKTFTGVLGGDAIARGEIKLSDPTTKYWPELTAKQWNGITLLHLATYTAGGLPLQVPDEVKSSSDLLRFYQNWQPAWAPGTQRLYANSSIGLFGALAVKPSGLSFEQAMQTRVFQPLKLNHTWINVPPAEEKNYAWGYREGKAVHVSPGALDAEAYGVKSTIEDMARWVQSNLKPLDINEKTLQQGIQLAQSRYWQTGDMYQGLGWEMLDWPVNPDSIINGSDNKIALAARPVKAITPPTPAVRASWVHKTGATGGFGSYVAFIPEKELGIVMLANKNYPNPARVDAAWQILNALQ
#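 20 mM phosphate pH 7.0 + 0.01% (detergent screen) or 0.0001% Triton X-100; 5.3 nM AmpC reagent; cpd preinc 15 min RT; nitrocefin (800 uM stock) to start; A480 q20 s × 4 min; Activity was normalised to no-enzyme and no-compound control wells.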
# HCMV inh = qHTS Assay for inhibitors of the human cytomegalovirus (HCMV) | 410,000 compounds, 4.5% hits | HFF cells, HCMV-luciferase reporter, 72 h; stronger effect = lower value | activity change, negative = inhibition, % at 57.5 µM; in the data active = activity change below about -60%; inconclusive = no clear call, values can overlap the other calls; inactive = above about -39%
#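 Steps: HFFs plated, 16 h 37C; compounds added; HCMV-luciferase added to MOI 1 PFU/cell; 72 h 37C; OneGlo reagent, 5 min room temperature; luminescence read, normalized to controls.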
# HCV inh = qHTS Assay for Inhibitors of Hepatitis C Virus (HCV); Huh7.5.1 HCVcc-Cre infection, luciferase reporter, 44 h; Potency, µM (titrated, usually from 41.8 µM), for the others: at the highest dose activity change, negative = inhibition, usual class: inhibitors; 340,000 compounds, 3.4% hits; AID 651820, 2012; also: potency is read from the fitted curve at half-maximal effect
#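 1,000 cells/well; 4 h culture; + compound; + HCVcc-Cre (~0.5 moi); 44 h; luciferase substrate, RT 15 min; read 15 sec.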
# AmpC inh no detg = qHTS Inhibitors of AmpC Beta-Lactamase (assay without detergent) | AmpC nitrocefin hydrolysis, absorbance 480 nm, 0.0001% Triton | Potency, µM (top dose mostly 57.1 µM), for the others: at the highest dose activity change, negative = inhibition, most hits filed as inhibitors | P00811 | 330,000 compounds, 0.52% hits;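 also: potency is read from the fitted curve at half-maximal effect; plate controls were no compound for no effect and no enzyme for full effect; nearly all actives have a fitted effect of over 20% in size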
#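 20 mM phosphate pH 7.0 + 0.01% (detergent screen) or 0.0001% Triton X-100; 5.3 nM AmpC reagent; cpd preinc 15 min RT; nitrocefin (800 uM stock) to start; A480 q20 s × 4 min; Activity was normalised to no-enzyme and no-compound control wells.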
# Active calls of the source: *; ? = inconclusive; · = not tested or not shown. An excerpt weighted towards active compounds, which were near 7.3% of everything screened. Unless noted, calls follow the shape of the dose curve; as a rule, active = well fitted curve in the direction sought with a large enough effect; inconclusive = small, poorly fitted or top-dose-only effect, or another doubt; inactive = no such curve, though single readings can be large; an effect the other way counts as inactive or inconclusive. Unless noted, % is scaled to controls: 0 for no effect and ±100 for the full control effect.
SMILES,FMDV antiviral,AmpC detergent,HCMV inh,HCV inh,AmpC inh no detg
COc1cccc(-c2c(-c3cc(OC)cc(OC)c3)n(C)c3ccc(-c4ccc5[nH]ccc5c4)cc23)c1,19%,-9%,-35,?,-37%
COC(=O)[C@@]12CCCN1[C@H](c1ccc(-c3ccc(Cl)c(Cl)c3)c(OC)c1)[C@H]1C(=O)N(C)C(=O)[C@H]12,?,·,-4,?,201%
Cc1nn(-c2ccccc2)c(C)c1NC(=O)COc1ccc([N+](=O)[O-])cc1,?,?,-7,-22%,?
O=[N+]([O-])c1ccc(N2CCN(Cc3ccccc3)CC2)c2c1no[n+]2[O-],28µM*,·,53,·,·
O=C(CCCl)N1c2ccccc2C=Cc2ccccc21,-5%,·,-71*,?,·
CCOC(=O)C1CCN(C(=O)c2ccc(OCC(=O)Nc3cccc(C(F)(F)F)c3)c(OC)c2)CC1,?,-15%,-70*,2.8µM*,212%
COC(=O)[C@]12C[C@H](CC(=O)NCc3cccs3)C(=O)N(Cc3ccc4c(c3)OCO4)C1=C[C@H](COCc1ccccc1)O[C@@H]2C,·,·,-22,·,·
COc1ccc(OC)c(NS(=O)(=O)c2ccc(NC(=O)c3ccc(NS(C)(=O)=O)cc3)cc2)c1,-11%,?,-83*,?,?
COc1ccc(CCN(C)C(=O)Cc2ccc(-c3ccccc3)cc2)cc1OC,?,-6%,-76*,2.5µM*,107%
Cc1ncc2c(c1CNC(=O)c1cncs1)CCN(C(=O)c1csc(-c3cccs3)n1)C2,-4%,·,·,·,·
CCOc1cccc(C(=O)Nc2ccc3oc(-c4ccncc4)nc3c2)c1,?,13%,?,·,·
CCOP(=O)(OCC)C(Nc1ccccn1)c1ccc(F)cc1 (stereo unspecified),-3%,0%,-70*,17%,-6%
O=C(Nc1sc2c(c1C(=O)NCc1ccccc1)CCCC2)c1cc(=O)c2ccccc2o1,-17%,2%,-12,·,·
Cc1cccc2c1-c1sc(C(=O)NCCc3ccc(Cl)cc3)cc1CO2,0%,-6%,-87*,·,·
O=C(COC(=O)c1ccc(S(=O)(=O)N2CCCCCC2)cc1)NCc1ccc(Cl)cc1,-7%,1%,-15,5%,-19%
O=C(COC(=O)Cc1cccc(C(F)(F)F)c1)Nc1ccc2[nH]c(=O)[nH]c2c1,-16%,?,-34,0%,-22%
COc1ccc(Nc2c3c(nc4ccccc24)CCC3)c(OC)c1,-23%,-9%,?,?,-7%
O=C(N/N=C/c1cccc2ccccc12)C(=O)N1CCCC1,31%,?,-71*,-22%,-18%
COc1ccc2c3c(n(C)c2c1)[C@H](CO)N(C(=O)c1cccc(F)c1)CC31CN(C(=O)c2cccc(F)c2)C1,·,·,26,·,·
Cc1ccccc1C(=O)Nc1nnc2n1CCS2,74%,0%,48,·,·
Cc1ccc2c(c1)[C@H]1[C@H](CO2)[C@H](c2ccccc2)[C@]2(C)C(=O)Nc3cc(F)c(F)cc3C(=O)N12,?,·,-70*,?,-16%
COc1ccc(-c2nc(SCC(=O)Nc3cccc(C(C)=O)c3)n[nH]2)cc1,0%,9%,26,·,·
Cc1ccc(NC(=O)N2CCCC2C(=O)NCc2ccc(Cl)cc2)cc1 (stereo unspecified),38%,0%,13,-14%,-13%
CCN(CC)CCn1c2ccccc2c2cnc(N)c(C#N)c21,-19%,-3%,-98*,10µM*,-6%
OC(COc1ccccc1)CN1CCN(C(c2ccccc2)c2ccccc2)CC1 (stereo unspecified),-29%,0%,10,7.9µM*,55%
SMILES,FMDV antiviral,AmpC detergent,HCMV inh,HCV inh,AmpC inh no detg
Cc1ccc2[nH]c(-c3ccc(Cl)cc3)c(C#N)c2c1,·,·,34,·,·
CNc1nc(NC)nc(NNC(=O)c2ccccc2)n1,-23%,·,-36,31%,·
O=C(C1CCCN(c2ncnc3c2nc2n3CCCCC2)C1)N1CCN(c2ccc(F)cc2)CC1 (stereo unspecified),?,6%,-15,11µM*,185%
C[C@@H]1CN([C@@H](C)CO)S(=O)(=O)c2ccc(Br)cc2O[C@H]1CN(C)C(=O)Cc1cccnc1,-8%,·,2,·,·
CC(C)NC(=O)c1nnc2n1CCN(Cc1cccc3c1OCO3)C2,·,·,-13,·,·
COC(=O)c1cccc(Nc2c3c(nc4ccccc24)CCC3)c1,?,-1%,-20,3.2µM*,-20%
CCOC(=O)Cn1c2c(c(=N)c3ccccc31)CCC2,-5%,-8%,5,-2%,-19%
Cc1cc(NC(=O)c2cnc3c(-c4ccccc4)c(C)nn3c2C)ccc1Br,-11%,-5%,-10,·,·
c1ccc(CCNc2ncnc3scc(C4COc5ccccc5O4)c23)cc1 (stereo unspecified),28µM*,2%,-84*,13µM*,-5%
CC(C)C1OC(CCc2ccccc2)Cc2[nH][nH]c(=O)c21 (stereo unspecified),20%,·,11,·,·
CC(SCC(=O)O)c1nc2ccccc2[nH]1 (stereo unspecified),18%,?,-13,-4%,-14%
Cc1ncc2c(c1CNC(=O)c1cncs1)CCN(C(=O)c1ccc(C(F)(F)F)cc1)C2,-3%,·,·,·,·
N#CC(C#N)=c1ccc2c(c1)N1C3=C(CCCC3)CC3CCCCC31N=2 (stereo unspecified),40µM*,-1%,-95*,0%,-21%
CCOC(=O)CNS(=O)(=O)c1cc(-c2nnc(Nc3ccc4c(c3)OCO4)c3ccccc23)ccc1C,35%,1%,-65*,?,-7%
COc1ccc(-c2cc(-c3ccccc3)c(C#N)c(S(C)(=O)=O)n2)cc1,40µM*,2%,-66*,26%,-14%
Cc1nnc(N2C(=O)c3oc4ccccc4c(=O)c3C2c2ccc(C(C)(C)C)cc2)s1 (stereo unspecified),4%,-2%,3,·,·
Cc1cccc(CC(=O)OCn2nnc3ccccc3c2=O)c1,-17%,-19%,8,11%,10µM*
CC1=CC(C)(C)N(S(=O)(=O)c2ccc(C)cc2)c2cc(C)ccc21,·,-4%,-85*,?,-14%
CC(=O)N1CCN(C(=O)COC(=O)c2oc3ccccc3c2C)CC1,1%,-3%,0,-9%,8%
CC(C)COCC(CN(Cc1ccccc1)c1ccccc1)N1CCCC1 (stereo unspecified),?,?,-67*,4%,70%
NC(=O)C1CCN(CC(O)COc2ccc(-c3ccccc3)cc2)CC1 (stereo unspecified),-6%,?,-33,10µM*,177%
CC(=O)Nc1ccc(S(=O)(=O)N2CCN(CC(O)COc3ccc4ccccc4c3)CC2)cc1 (stereo unspecified),-94%,3%,-87*,-5%,153%
CC(=O)c1c(C)n(C2CCCCC2)c2ccc(O)cc12,-24%,5%,-66*,10µM*,-17%
COc1ccccc1N1CCN(c2nnc(-c3ccc(F)cc3)c3ccccc23)CC1,20µM*,7%,5,9%,-17%
